# Assay outcomes (PubChem)
# Hits are enriched below; roughly 19% of the tested compounds scored in any of these assays.
# KB-3-1 cytotox: kills parental KB-3-1 adenocarcinoma cells. KB-3-1 viability, CellTiter-Glo ATP luminescence, 72 h. Potency, µM (series often up to 46.1 µM), usual class: cytotoxic. actives 1.4% (n = 400,000). AID 1347075; also: nearly all actives have a fitted effect of over 60% in size
#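 Screening of KB-3-1 cells (DMEM, 10% FBS, phenol-red free) ran from lowest to highest compound concentration; after 72 h at 37 °C viability was read luminescently and curves fitted.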
# HT1080 IDH1KD tx: toxicity to HT-1080 IDH1 knockdown cells (counter line); Potency, µM (series often up to 46.1 µM), inactives show at the top dose activity, negative = toxicity, hits mostly cytotoxic; HT-1080 IDH1 knockdown viability, ATP luminescence, 48 h; actives 2% (n = 360,000);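 also: 0% = DMSO wells and -100% = cell-free medium wells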
#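 Cytotoxicity counter-line: IDH1KD HT-1080, 48 h, CellTiter-Glo. Curves classed by r2, magnitude and activity.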
# HT1080NT lethal: kills 2HG-producing HT-1080-NT fibrosarcoma cells; AID 686970; actives 1.6% (n = 360,000); Potency, µM (highest dose often 46.1 µM), for the others: top-dose activity, negative = less viability, hits mostly cytotoxic; HT-1080-NT fibrosarcoma viability, CellTiter-Glo ATP luminescence, 48 h;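 also: NT is the 2HG producing partner of a matched IDH1 knockdown line; 0% = DMSO-treated cells and -100% = media-only wells without cells; nearly all actives have a fitted effect of over 55% in size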
#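 Viability of the 2HG-overproducing fibrosarcoma line after 48 hours of compound exposure at 37 degrees C was determined by luminescence with CellTiter-Glo, and concentration-effect curves were then fitted and categorized.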
# KB-V1 cytotox: KB-V1 MDR subline cytotoxicity | KB-V1 MDR cells viability, CellTiter-Glo, 72 h | Potency, µM (top dose mostly 46.1 µM), usual class: cytotoxic | actives 3.4% (n = 400,000) | AID 1347076; also: nearly all actives have a fitted effect of over 60% in size
#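 In this primary screen, KB-V1 cells overexpressing P-gp are incubated with library compounds (lowest to highest concentration) for 72 h at 37 degrees C before a luminescent ATP viability read.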
# DT40 TDP1 no CPT: qHTS for Inhibitors of human tyrosyl-DNA phosphodiesterase 1 (TDP1): qHTS in cells in absence of CPT. AID 686978, 2013. actives 15% (n = 420,000). Potency, µM (series often up to 46.2 µM), without a hit: top-dose activity change, negative = growth inhibition, most hits filed as inhibitors. DT40 Tdp1-/- hTDP1 cells, no CPT, ATP luminescence, 48 h; also: nearly all actives have a fitted effect of over 55% in size
#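 Compound effects on proliferation are scored in DT40 Tdp1-/-;hTDP1 cells in the absence of CPT. ATP levels (CellTiter-Glo luminescence) are recorded after a ≥48 hr, 37 °C incubation.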
# TDP1 cell CPT: DT40-hTDP1 cell growth loss with CPT | chicken DT40 Tdp1-/-;hTDP1 cells + 20 nM CPT, ATP luminescence, 48 h | Potency, µM (highest dose often 46.2 µM), for the others: at the top dose activity change, negative = growth inhibition, usual class: inhibitors | actives 12% (n = 420,000) | AID 686979; also: nearly all actives have a fitted effect of over 55% in size
#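 Chicken DT40 Tdp1-/- cells complemented with human TDP1, 400 cells/well, exposed to compounds plus 20 nM camptothecin for at least 48 h at 37 C; viability read as ATP content by CellTiter-Glo luminescence.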
# * = called active by the depositor; i = inactive; ? = inconclusive; . = not tested or not shown; [ ] = dose if it differs, or a comment. Calls follow the shape of the dose curve; as a rule, active = well fitted curve in the direction sought with a large enough effect; inconclusive = small, poorly fitted or top-dose-only effect, or another doubt; inactive = no such curve, though single readings can be large; an effect the other way counts as inactive or inconclusive. Unless noted, % is scaled to controls: 0 for no effect and ±100 for the full control effect; potency is read from the fitted curve at half-maximal effect.
SMILES,KB-3-1 cytotox,HT1080 IDH1KD tx,HT1080NT lethal,KB-V1 cytotox,DT40 TDP1 no CPT,TDP1 cell CPT
Cc1cc2nc(SCC(=O)Nc3ccccc3C(=O)O)[nH]c2cc1C,i,2.5%,-0.2%,i,0.2%,-4.5%
O=C(N/N=C/c1ccccn1)c1cc(-c2ccc(Cl)s2)[nH]n1,i,?,?,i,16.4µM*,23.1µM*
COc1ccc(NC(=O)Cn2c(SCc3ccc(C)cc3)nc3cccnc32)c(OC)c1,.,.,.,.,?,14.6µM*
O=C(NCC(F)(F)F)c1[nH]c(C(F)(F)F)nc1-c1ccccc1,i,7.1%,13.3%,i,-6.0%,2.6%
Cc1nc(-c2cccc(S(=O)(=O)N3CCCC(C)C3)c2)cs1 (stereo unspecified),i,-7.1%,-4.1%,i,?,14.6µM*
Cc1cc(C(=O)COc2ccccc2C(N)=O)c(C)n1C1CC1,i,3.2%,5.3%,i,?,?
CC1(C)Cc2c(sc3nnn(Cc4ccc(Cl)cc4)c(=O)c23)CO1,?,-1.1%,4.2%,6.51µM*,13µM*,?
CCOc1ccc2[nH]c3c(N4CCC5(CC4)OCCO5)ncnc3c2c1,?,23.1µM*,?,?,23.1µM*,23.1µM*
COC(=O)Cc1c(C)nc2nc(NCc3ccc(Br)cc3)[nH]n2c1=O,i,.,.,?,-5.8%,-14.3%
Cc1ccc(NC(=O)CC2Nc3cc(C)c(C)cc3NC2=O)c(C)c1 (stereo unspecified),i,.,.,?,?,?
O=C(NCc1ccccc1)c1cc(-c2ccco2)on1,i,-0.1%,3.7%,?,?,-23.4%
Cc1ccccc1Nc1nn2c(=O)c3ccc(C(=O)N4CCCC(C)C4)cc3nc2s1 (stereo unspecified),i,10.5%,-0.6%,i,16.4µM*,14.6µM*
CC1=CC(C)(C)N(C(=O)CN2C(=O)CCC2=O)c2ccccc21,i,17.2%,20.9%,?,-3.2%,-7.3%
COc1ccc(CNc2cc(C)nc3ncnn23)c(OC)c1,?,?,?,i,10µM*,?
CC(C)(C)N1C(=O)c2ccccc2NC(=O)C1C(=O)Nc1ccc2c(c1)OCCO2 (stereo unspecified),i,15.5%,18.8%,i,-17.2%,?
O=C1CCSC2(C(=O)N(Cc3ccccc3)c3ccccc32)N1c1ccccc1 (stereo unspecified),i,.,.,i,14.6µM*,9.2µM*
Cn1ccc2c(-c3ccc(CO)cc3)cc3c(c21)C1CCC3C1 (stereo unspecified),i,?,?,i,?,18.4µM*
COc1ccc(C(=O)Nc2ccncc2)cc1[N+](=O)[O-],i,0.2%,-2.4%,i,-19.9%,-29.2%
CC(=O)/C(=C/Nc1ccc(Oc2ccccc2)cc1)c1ccccc1,i,1.3%,-1.4%,?,18.4µM*,?
Cc1c(C(=O)Nc2nnc(C(F)(F)F)s2)oc2ccccc12,i,-1.7%,-13.8%,18.4µM*,?,?
CCCOc1ccc(F)cc1-c1cc(C(=O)Nc2ccc(OC)c(OC)c2)[nH]n1,?,?,?,20.6µM*,?,20.6µM*
NC(=S)N/N=C/c1ccc(/C=N/NC(N)=S)cc1,i,1.1%,-12.1%,i,0.4%,?
COc1ccc(NC(=O)NCc2ccccn2)cc1,i,-0.9%,7.8%,i,-7.5%,1.1%
O=C1CCc2ccccc2N1Cc1ccccc1,i,4.2%,5.3%,?,-7.2%,17.8%
CC(C)N1CC(O)=C(c2nc3ccccc3c(=O)[nH]2)C1=N,?,-0.6%,16.7%,i,?,-10.6%
SMILES,KB-3-1 cytotox,HT1080 IDH1KD tx,HT1080NT lethal,KB-V1 cytotox,DT40 TDP1 no CPT,TDP1 cell CPT
COc1ccc(-c2cc(C(=O)Nc3c(C(=O)c4ccc(C)cc4)oc4ccccc34)no2)cc1,.,.,.,.,5.8%,-4.2%
Cc1sc2ncnc(NCC(c3ccccc3)N(C)C)c2c1C (stereo unspecified),i,-14.1%,-27.2%,i,?,?
COc1ccccc1N1CCN(CC(=O)Nc2cc(F)ccc2C)CC1,i,-19.5%,-19.6%,i,?,?
CCn1cc(C(=O)O)c(=O)c2cc(F)c(N3CCN(C(=S)NC(=O)c4cccc(C)c4)CC3)cc21,i,22.7%,21.4%,i,-17.3%,-23.5%
Cc1ccc(-c2nnc(N3CCC(C)CC3)c3ccccc23)cc1C,i,29.1µM*,?,?,9.2µM*,6.51µM*
COc1ccccc1CNC(=O)CN1C(=O)NC2(CCCCCC2)C1=O,i,15.2%,7.1%,i,-24.3%,9.0%
CCC(=O)Nc1sc2c(c1C(=O)Nc1ccc(OC)cc1)CCC(C(C)(C)C)C2 (stereo unspecified),i,.,.,i,-0.7%,1.9%
CCc1ccccc1NC(=O)c1cc(S(=O)(=O)N2CCc3ccccc32)ccc1F,i,.,.,i,10.3µM*,16.4µM*
COc1cccc(NC(=O)c2c(C)nn(-c3ccccc3)c2Cl)c1,i,-9.6%,-1.1%,?,?,?
CCOC(=O)c1c(NC(=O)c2ccc(N3C(=O)C4C5C=CC(C5)C4C3=O)cc2)sc2c1CCCC2 (stereo unspecified),i,11.1%,5.4%,16.4µM*,23.1µM*,?
COc1cccc(NC(=O)C2CCCN(c3nnc(-n4c(C)ccc4C)s3)C2)c1 (stereo unspecified),.,.,.,.,13µM*,18.4µM*
O=C(NCCCN1CCN(c2ccc(F)cc2)CC1)Nc1ccc(Cl)cc1,i,.,.,i,18.4µM*,20.6µM*
COc1ccc(-c2noc(CSc3nnc(CCc4ccccc4)n3-c3ccccc3)n2)cc1OC,i,?,?,23.1µM*,16.4µM*,14.6µM*
COc1ccc(NC(=O)COc2ccc(/C=C/c3cc[n+](C)cc3)cc2OC)cc1,?,7.0%,-2.5%,i,23.1µM*,?
Cc1cc(C)c2c(CC(=O)Nc3c(C(=O)c4ccc(F)cc4)oc4ccccc34)coc2c1,i,.,.,i,-1.9%,-2.4%
CC(C)CCNC(=O)c1ccc2c(c1)N(Cc1ccccc1F)C(=O)c1ccccc1S2=O (stereo unspecified),i,.,.,i,20.6µM*,?
CC(=O)c1cccc(NC(=O)Cc2ccc(NC(=O)N3CCCCc4ccccc43)cc2)c1,i,.,.,i,16.4µM*,?
